Laboratory results: PubChem BioAssay
Several values for one entry are separate records, joined by “and”; a condition that tells them apart may be missing. Identical values can stand only once. Activity calls are given as the source filed them.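 The calls were made as follows, unless noted: active = compounds whose cell count with miR-34 switched on is under 0.7 times the count with it off; inactive = the rest.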

Assays:
[1] = P. berghei load reduction in hepatocytes – cell-based, HepG2, luciferase luminescence, HepG2 viability, primary screen (AID 624349; in the data active = parasite load remaining mostly below about 12%, no sharp cut-off; inactive = mostly above about 10%;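 also: 100% = mean of DMSO negative control wells on the same plate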); settings: P. berghei liver stage in HepG2, luciferase luminescence, concentration not given here; parasite load remaining: stronger effect = lower value; viability: measured here: HepG2 viability without parasites
[2] = viability loss with induced miR-34 in A549 – imaging, A549 dox-inducible miR-34, nuclei and caspase counts, primary screen (AID 1347080); settings: A549 miR-34 inducible, Hoechst nuclei count, 48 h
[3] = MELAS cybrid and Rieske KO viability enhancers – cell-based, MELAS cybrids, Rieske KO mouse fibroblasts, CellTiter-Glo, primary screen (AID 1508586;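 active = mean z-score across replicates of 1.96 or higher in either the MELAS or the Rieske mutant cell line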;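 also: z relative to plate mean and SD of compound and empty wells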); settings: low glucose
[4] = galactose survival enhancers in mitochondrial complex I cybrids – cell-based, galactose medium, ATP luminescence, primary screen (AID 1645843;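 active = z-score of at least 1.8 in each of two replicates, scored against plate mean and spread of sample wells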;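 also: positive z means more ATP and so rescue of galactose-driven cybrid death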); settings: complex I mutant cybrid cells, 72 h, stronger effect = higher value
[5] = stronger effect = lower value, cell number ratio, induced over uninduced
[6] = measured here: relative caspase fold change +Dox/-Dox
[7] = measured here: total cells with miR-34 induction, stronger effect = lower value
[8] = measured here: total cells without miR-34 induction
[9] = MELAS cybrid survival, CellTiter-Glo 48 h, stronger effect = higher value
[10] = Rieske KO mouse fibroblast survival, CellTiter-Glo 72 h

| Structure (SMILES) | parasite load remaining [1] | viability [1] | fold change [2, 5] | fold change [2, 6] | cell count [2, 7] | cell count [2, 8] | z-score [3, 9] | z-score [3, 10] | z-score [4] |
| --- | --- | --- | --- | --- | --- | --- | --- | --- | --- |
| CO/N=C(\C(=O)N[C@@H]1C(=O)N2C(C(=O)[O-])=C(C[N+]3(C)CCCC3)CS[C@H]12)c1csc(N)n1 | 37.1% (inactive) | 100% | 0.872 (inactive) | 1.15 | 9480 | 10900 | -0.344 (inactive) | 0.0422 | 0.485 (inactive) |
| CC(=O)OC1C=C2C(Cl)=C[C@@H]3[C@H](CC[C@@]4(C)[C@H]3CC[C@]4(OC(C)=O)C(C)=O)[C@@]2(C)CC1 (some centres not stated) | 9.03% (inactive) | 64% | 0.729 (inactive) | 1.61 | 7220 | 9910 | 0.137 (inactive) | 1.01 | 0.185 (inactive) |
| COC(=O)c1ccc(=O)c2nc3/c(=C/O)c(O)cc(=O)c3[nH]c12 | 91.5% (inactive) | 96.5% | 0.984 (inactive) | 1.28 | 3340 | 3400 | 0.379 (inactive) | -0.491 | -0.55 (inactive) |
| COC(=O)c1ccccc1O | 53.2% (inactive) | 98% | 0.851 (inactive) | 1.32 | 10100 | 11800 | -0.407 (inactive) | -0.367 | 0.47 (inactive) |
| CC1(C)C[C@H]1C(=O)N/C(=C\CCCCSC[C@@H](N)C(=O)O)C(=O)O | 23.2% (inactive) | 65% | 0.879 (inactive) | 0.978 | 9660 | 11000 | 0.461 (inactive) | 1.05 | 0.565 (inactive) |
| CCC(=O)OCC(=O)[C@@]1(OC(=O)CC)[C@@H](C)C[C@H]2[C@@H]3CCC4=CC(=O)C=C[C@]4(C)C3(F)[C@@H](O)C[C@@]21C (some centres not stated) | 19.5% (inactive) | 67% | 0.837 (inactive) | 1.41 | 6650 | 7940 | 0.189 (inactive) | 1.36 | 0.155 (inactive) |
| CC#CCC(C)[C@H](O)/C=C/[C@@H]1[C@H]2C/C(=C/CCCC(=O)O)C[C@H]2C[C@H]1O (some centres not stated) | 12.8% (inactive) | 77.5% | 0.876 (inactive) | 1.59 | 8850 | 10100 | -0.239 (inactive) | -0.923 | 0.275 (inactive) |
| Nc1nc(=O)n([C@@H]2CS[C@H](CO)O2)cc1F | 56.6% (inactive) | 160% | 0.911 (inactive) | 1.49 | 10100 | 11100 | 0.34 (inactive) and -0.461 (inactive) | -0.0583 and -0.327 | 0.88 (inactive) |
| CS(=O)(=O)c1ccc([C@@H](O)[C@@H](COC(=O)CN)NC(=O)C(Cl)Cl)cc1 | 19.3% (inactive) | 69.5% | 0.967 (inactive) | 1.61 | 9390 | 9720 | -0.278 (inactive) | 1.38 | -1.12 (inactive) |
| CC(C)C[C@H](NC(=O)[C@@H](COC(C)(C)C)NC(=O)[C@H](Cc1ccc(O)cc1)NC(=O)[C@H](CO)NC(=O)[C@H](Cc1c[nH]c2ccccc12)NC(=O)[C@H](Cc1cnc[nH]1)NC(=O)[C@@H]1CCC(=O)N1)C(=O)N[C@@H](CCCN=C(N)N)C(=O)N1CCC[C@H]1C(=O)NNC(N)=O | 53.9% (inactive) | 102% | 0.891 (inactive) | 1.53 | 10600 | 11900 | -0.533 (inactive) | -0.444 | 0.71 (inactive) |
| CNC1(C)[C@H]2CC[C@H](C2)C1(C)C (some centres not stated) | 95.3% (inactive) | 108% | 0.905 (inactive) | 1.29 | 9940 | 11000 | 0.54 (inactive) | -0.569 | 0.66 (inactive) |
| CN1C[C@H](C(=O)N[C@]2(C)O[C@@]3(O)[C@@H]4CCCN4C(=O)[C@H](Cc4ccccc4)N3C2=O)CC2c3cccc4[nH]cc(c34)C[C@H]21 (some centres not stated) | 81.9% (inactive) and 39.4% (inactive) | 69.3% and 96.5% | 0.973 (inactive) and 0.855 (inactive) | 1.1 and 1.21 | 7780 and 9120 | 8000 and 10700 | -0.956 (inactive) | -0.402 | 0.325 (inactive) |
| N.N.O=C(O)CO.[Pt] | 50.4% (inactive) | 108% | 0.961 (inactive) | 1.22 | 10100 | 10500 | -0.923 (inactive) | -1.2 | 0.195 (inactive) |
| Cc1c(N)nc([C@H](CC(N)=O)NC[C@H](N)C(N)=O)nc1C(=O)N[C@@H](C(=O)N[C@H](C)[C@@H](O)[C@H](C)C(=O)N[C@@H](C(=O)NCCc1nc(-c2ncc(C(=O)NCCC[S+](C)C)s2)cs1)[C@@H](C)O)[C@@H](O[C@@H]1O[C@@H](CO)[C@@H](O)[C@H](O)[C@@H]1O[C@@H]1O[C@H](CO)[C@@H](O)[C@@H](OC(N)=O)[C@@H]1O)c1cnc[nH]1 | 89.5% (inactive) | 111% | 0.865 (inactive) | 1.1 | 4410 | 5100 | -1.31 (inactive) | -1.18 | -1.23 (inactive) |
| CC(C)C[C@@H](NC(=O)[C@H](Cc1ccccc1)NC(=O)c1cnccn1)B(O)O | -0.325% (inactive) | 1% | 1.12 (inactive) | 1.54 | 1190 | 1060 | -1.11 (inactive) | 0.911 | -2.25 (inactive) |
| CCCCC(C)(O)C/C=C/[C@H]1[C@H](O)CC(=O)[C@@H]1CCCCCCC(=O)OC (some centres not stated) | 25.9% (inactive) | 64% | 1.01 (inactive) and 0.901 (inactive) | 1.23 and 1.3 | 5920 and 9930 | 5880 and 11000 | -0.242 (inactive) and 0.112 (inactive) | -0.698 and -0.238 | 0.245 (inactive) |
| CC(C)NC[C@@H](O)c1ccc(O)c(O)c1 | 67.9% (inactive) | 93.2% | 1.04 (inactive) and 0.887 (inactive) | 1.51 and 1.13 | 10500 and 9200 | 10100 and 10400 | 0.464 (inactive) | -0.759 | -1.29 (inactive) |
| CC[C@H]1OC(=O)[C@H](C)[C@@H](O[C@H]2C[C@@](C)(OC)[C@@H](O)[C@H](C)O2)[C@H](C)[C@@H](O[C@@H]2O[C@H](C)C[C@H](N(C)C)[C@H]2O)C(C)(O)C[C@@H](C)CN(C)[C@H](C)[C@@H](O)[C@]1(C)O (some centres not stated) | 18.4% (inactive) | 65.5% | 0.876 (inactive) | 1.13 | 9530 | 10900 | -0.337 (inactive) and 0.0634 (inactive) | -0.912 and -0.719 | 0.015 (inactive) |
